# Source: PMC4336329 (PLoS ONE, 2015)
# About 14,000 (4.5%) of roughly 310,000 compounds showed an effect of 50% or more. The effect is printed as a negative number. For the sample, strong results were picked, then their nearest neighbours and some compounds at random.
# Target: human ether-à-go-go-related gene (hERG) potassium channel (human, UniProt Q12809)
# Assay: primary screen, population patch clamp on CHO cells stably expressing hERG; higher = less effect of the substance
# 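Further: peak tail current of the secondary pulse compared with the same well before compound.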
# Chain of human ether-à-go-go-related gene (hERG) potassium channel (Q12809 whole entry, looked up): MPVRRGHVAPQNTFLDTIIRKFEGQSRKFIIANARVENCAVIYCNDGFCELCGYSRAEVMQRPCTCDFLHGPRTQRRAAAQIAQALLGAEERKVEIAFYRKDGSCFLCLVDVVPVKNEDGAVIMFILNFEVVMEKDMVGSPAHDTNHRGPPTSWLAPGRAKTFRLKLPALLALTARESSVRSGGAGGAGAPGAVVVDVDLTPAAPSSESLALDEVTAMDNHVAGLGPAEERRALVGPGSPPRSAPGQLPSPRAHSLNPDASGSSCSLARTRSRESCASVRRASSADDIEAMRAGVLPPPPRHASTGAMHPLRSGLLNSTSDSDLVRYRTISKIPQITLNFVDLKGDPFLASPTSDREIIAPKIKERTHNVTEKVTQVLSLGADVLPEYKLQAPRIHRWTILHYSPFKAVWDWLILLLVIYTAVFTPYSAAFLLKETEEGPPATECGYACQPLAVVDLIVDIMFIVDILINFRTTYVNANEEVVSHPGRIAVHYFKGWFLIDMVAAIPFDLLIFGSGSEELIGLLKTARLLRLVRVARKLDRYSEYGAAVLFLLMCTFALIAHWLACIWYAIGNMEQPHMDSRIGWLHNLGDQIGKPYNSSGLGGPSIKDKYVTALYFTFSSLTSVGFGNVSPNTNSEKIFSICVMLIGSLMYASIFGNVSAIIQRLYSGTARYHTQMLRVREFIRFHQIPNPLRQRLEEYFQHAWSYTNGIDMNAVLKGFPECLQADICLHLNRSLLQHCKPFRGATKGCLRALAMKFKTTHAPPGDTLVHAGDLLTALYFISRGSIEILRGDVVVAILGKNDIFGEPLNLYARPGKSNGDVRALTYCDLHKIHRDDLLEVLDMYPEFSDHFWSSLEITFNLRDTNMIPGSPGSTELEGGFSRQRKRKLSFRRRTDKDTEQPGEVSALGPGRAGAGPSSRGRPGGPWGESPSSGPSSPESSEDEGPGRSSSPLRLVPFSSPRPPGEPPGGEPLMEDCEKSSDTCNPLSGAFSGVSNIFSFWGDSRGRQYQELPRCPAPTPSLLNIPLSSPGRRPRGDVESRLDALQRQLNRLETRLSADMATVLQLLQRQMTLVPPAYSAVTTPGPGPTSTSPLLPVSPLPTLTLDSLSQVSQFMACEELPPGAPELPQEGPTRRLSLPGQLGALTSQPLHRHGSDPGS
row,SMILES,"hERG current change (%, negative = inhibition) at 10uM [%]"
1,CCOC(=O)CCCCC(=O)c1[nH]c(=O)[nH]c1CN1CCOCC1,20
2,O=C(Cn1cc([N+](=O)[O-])cn1)N1CCN(c2ccccc2)CC1,7.25
3,Cc1ccc(-c2c(C#N)c(N)n(-c3ccccc3)c(=O)c2C#N)cc1,20.3
4,O=C(NCCNC(=O)c1ccccc1)c1ccccc1,2.89
5,C/C(=N\N1CCN(Cc2ccc(Cl)cc2)CC1)c1ccc([N+](=O)[O-])cc1,-72.6
6,CN(CC(=O)Nc1cccc2ccccc12)c1ccc(S(=O)(=O)N2CCOCC2)cn1,11.8
7,O=C(N/N=C/c1ccco1)c1cc(C2CC2)nc2ccccc12,4.56
8,Cc1ccc(C(=O)OCCOc2cccc(Cl)c2)cc1S(=O)(=O)N1CCOCC1,-12.2
9,O=C(/C=C/c1ccc2c(c1)OCO2)Nc1cccnc1,-66.4
10,CN(Cc1ccccc1)C(=O)c1c[nH]c2ccc(S(=O)(=O)N3CCOCC3)cc2c1=O,3.03
11,COCCN(C(=S)Nc1ccc(OC)c(Cl)c1)C1CCN(C(C)C)CC1,-35.9
12,CNC(=O)c1nnc(Cc2ccc(F)cc2)o1,9.51
13,O=C(CSc1nc2c(sc3ccccc32)c(=O)n1CCCN1CCOCC1)NC1CCCC1,-64.7
14,OCCC1CN(Cc2cccc3c2OCO3)CCN1C1CCCCC1 (stereo not drawn),-9.67
15,C=CCn1c2ccccc2c2nnc(SCC(=O)NC(C(=O)OC)C(C)C)nc21 (stereo not drawn),-15.1
16,CC1=CC(C)[C@@H]2COC(c3ccc(O)cc3)[C@H]1C2C (stereo partly drawn),4.96
17,O=C(CN(c1cccc(C(F)(F)F)c1)S(=O)(=O)c1ccccc1)N1CCOCC1,-30.5
18,Cc1ccc(C(CNS(=O)(=O)c2ccc(F)cc2)N2CCN(C)CC2)cc1 (stereo not drawn),-58.3
19,Oc1ccc(/C=N/Nc2nccnc2Cl)cc1,1.47
20,Nc1c(C(=O)NCCN2CCOCC2)c2nc3ccccc3nc2n1-c1ccc2c(c1)OCO2,-33.5
21,COc1ccc(-c2cc(C(=O)NCC3CCCO3)c3cc(C)ccc3n2)cc1 (stereo not drawn),-3.03
22,COCCNS(=O)(=O)c1ccc2c(c1)Cc1cc(S(=O)(=O)NCCOC)ccc1-2,-22.1
23,COc1ccc(-n2ncc(C(=O)N3CCN(c4ccc(F)cc4)CC3)c2C)cc1,-22.6

row,SMILES,"hERG current change (%, negative = inhibition) at 10uM [%]"
1,O=c1[nH]c(SCc2ccc(Cl)cc2)nc2ccccc12,3.49
2,CC(C)C[C@H](NC(=O)c1[nH]cnc1C(=O)N[C@@H](Cc1ccccc1)C(=O)OCc1ccccc1)C(=O)OCc1ccccc1,21.6
3,Cc1cc(C(=O)N2CCN(c3ccc([N+](=O)[O-])cc3)CC2)n[nH]1,-78.5
4,Cl.O.Oc1ccc2c3c1O[C@H]1c4[nH]c5ccccc5c4C[C@@]4(O)C(C2)N(CC2CC2)CC[C@]314,-55.4
5,CN(C(=O)c1ccc(OC2CCN(CCc3ccccc3)CC2)cc1)C1CCCCC1,-63.5
6,Cc1cccn2c(=O)c(C=O)c(N3CCN(c4ccc(F)cc4)CC3)nc12,-22.1
7,CCCn1c(N2CCN(C(=O)NCc3ccccc3)CC2)nc2ccccc21,-67.9
8,CCOC(=O)c1c(C)nc(-c2ccccc2)nc1NC(=O)CC,1.29
9,CCOC(=O)c1sc2nc(C)nc(N3CCN(c4ncccn4)CC3)c2c1C,1.82
10,N#Cc1nc(-c2ccc(OCc3ccccc3)cc2)oc1N1CCOCC1,10.4
11,COc1ccccc1N1CCN(C(=O)c2ccc([N+](=O)[O-])s2)CC1,-54.5
12,COC(=O)c1cc(OC)c(OC)cc1NC(=S)N1CCN(Cc2ccccc2)CC1,6.28
13,COc1ccc(S(=O)(=O)N2CCCCCC2)cc1C(=O)N(C)Cc1ccc(C)cc1,-40.3
14,Cc1cc(NC(=O)CSc2nc3c(cc2C#N)CCC3)no1,26.7
15,Cc1cccc(CSc2nc3c(cc2C#N)CCC3)c1,13.7
16,CN(c1ccccc1)C(c1ccc(F)cc1)c1nnnn1CC1CCCO1.Cl (stereo not drawn),-14.1
17,O=C(c1ccc(Cl)cc1)N1CCC2(CC1)OCCO2,13.2
18,CCC1CCCN1Cn1cnc2c([nH]c3ccccc32)c1=O (stereo not drawn),-62.1
19,CCOC(=O)N1CCN(C(=O)C2CCN(Cc3cccc(OCc4ccccc4)c3)CC2)CC1.O=C(O)C(=O)O,-58.4
20,Cc1ccc(S(=O)(=O)N2[C@@H](c3cccc(Cl)c3)C(C(=O)O)=CC[C@H]2c2cccc(Cl)c2)cc1,3.05
21,CCOc1ccc2nc(COC(=O)c3ccco3)c(C(C)=O)[n+]([O-])c2c1,0.493
22,O=C1/C(=C/N(C(=O)c2ccco2)c2ccc(Br)cc2)Sc2ccccc21,-7.76
23,Cc1ccc(NC(=O)C2CCN(S(C)(=O)=O)CC2)cc1C,3.29

row,SMILES,"hERG current change (%, negative = inhibition) at 10uM [%]"
1,O=C(CCCc1ccccc1)NCCCc1ccccc1,-10.9
2,COc1ccccc1NC(=O)C(C)OC(=O)c1ccc(-n2cnnn2)cc1 (stereo not drawn),-87.5
3,COCCNC(=O)c1cccc(OC2CCN(Cc3cccc(SC)c3)CC2)c1,-35.2
4,O=C(NC(=S)N1CCN(c2ccc([N+](=O)[O-])cc2)CC1)c1ccco1,-61.2
5,O=C(CCc1nnc2ccc(NCc3ccccc3)nn12)NC1CCCC1,11.1
6,CC(C)(C)C(=O)C1=C(O)C(=O)N(Cc2ccccc2)C1c1ccccc1Cl (stereo not drawn),14.1
7,CC1(/[N+]([O-])=C/c2ccccc2F)CCCCC1=O (stereo not drawn),25.2
8,CCN(CC)CCCN(Cc1cc2cc3c(cc2[nH]c1=O)OCO3)C(=S)NCc1ccco1,-38.2
9,CC(C)=C1C2CCC1C1C(=O)N(c3ccc(C)c(C)c3)C(=O)C21 (stereo not drawn),3.55
10,O=C(O)c1cn(-c2ccccc2)nc1-c1ccc(F)cc1,23.6
11,O=C(Nc1cc(C(F)(F)F)ccc1N1CCOCC1)c1ccco1,6.93
12,COc1ccc2c(c1)[nH]c1c(=O)n(CC3CCCO3)cnc12 (stereo not drawn),11.1
13,O=C(COC(=O)CC1SC(N2CCCC2)=NC1=O)Nc1c(F)c(F)c(F)c(F)c1F (stereo not drawn),-12.6
14,CCCCN(CC)C(=O)C1CCC(=O)N(c2ccc(OC)cc2)C1c1ccc(OC)c(OC)c1 (stereo not drawn),-10.2
15,Cc1cc2c(=O)n(Cc3ccco3)c(SCC(=O)NCc3ccco3)nc2s1,-35.8
16,CCOc1ccc2c(c1)C(N(CCN1CCOCC1)C(=O)Nc1ccccc1)CC(C)(C)O2 (stereo not drawn),-19.1
17,Cc1c(C(=O)N2CCC3(CC2)OCCO3)sc2ncnc(N3CCc4ccccc4C3)c12,-33.7
18,Cn1c(N2CCC(C(N)=O)CC2)nc2c1c(=O)n(Cc1cccc(Br)c1)c(=O)n2C,-64.7
19,O=C(COC(=O)CNS(=O)(=O)c1ccc(F)c(F)c1F)NC1CCCC1,4.16
20,CCC(CC)C(=O)Nc1cc(C)cc(C)c1,0.735
21,O=C(Nc1ccc(CN2CCCCC2)cc1)c1c(F)c(F)c(F)c(F)c1F,-56.5
22,O=C(c1cn(Cc2ccccc2)nc1-c1cccnc1)N1CCN(Cc2c(F)cccc2Cl)CC1,-4.33
23,CCCn1cnc2c(=S)nc(N)[nH]c21,16.3

row,SMILES,"hERG current change (%, negative = inhibition) at 10uM [%]"
1,O=C(CN1CCOCC1)Nc1ccc([N+](=O)[O-])cc1Br,-43.7
2,O=C(CSC1=NCCN1)Nc1ccccc1[N+](=O)[O-],11.2
3,CCOc1ccccc1OCC(=O)Nc1ccccc1C(=O)NC1CC1,3.61
4,CCC1CCC2(CC1)NC(CO)(CO)CO2 (stereo not drawn),8.52
5,O=C(CN1CCN(Cc2ccccc2)CC1)NCc1ccc(Cl)cc1,-61.1
6,O=C(COC(=O)C1(c2ccc(Cl)cc2)CCCC1)N1CCc2ccccc21,-1.16
7,O=C(NCCc1ccc(F)cc1)NC12CC3CC(CC(C3)C1)C2,-13.4
8,CCOC(=O)c1c(NC(=O)CN(C)C)sc(C(=O)N(CC)CC)c1C.O=C(O)C(=O)O,-17.6
9,COCCNC(=O)Cc1cn(C)c2ccccc12,4.15
10,COc1ccc(-n2c(SCC(=O)N3CCN(c4ccccc4)CC3)nc3c(c2=O)SCC3)cc1,-70
11,Cl.OC(CN1CCNCC1)Cn1c2ccccc2c2ccccc21 (stereo not drawn),-6.23
12,C/C(N)=C(/C#N)C(=O)COC(=O)CCS(=O)(=O)c1ccccc1,12.1
13,COc1cc(S(=O)(=O)N2CCCCC2)ccc1NC(=O)c1ccncc1,-30.8
14,C=CCc1ccc(OCC(O)CN2CCN(Cc3ccc(Cl)cc3)CC2)c(OC)c1.Cl (stereo not drawn),-75.7
15,CCc1cc2c(=O)n(CC(=O)NC3CCCCC3)cnc2s1,4.86
16,Cc1[nH]c2ccccc2c1C1(O)C(=O)N(C(C)C)c2ccccc21 (stereo not drawn),16.7
17,CN(CC(=O)OCC(=O)Nc1ccccc1)S(=O)(=O)c1ccc(Cl)cc1,-19.9
18,CC(=O)Nc1sc2c(c1C(N)=O)CCCC2,22.8
19,c1ccc(OCCN2CCN(Cc3nc(-c4ccc5c(c4)OCO5)no3)CC2)cc1,-51.5
20,NC(=O)C1(N2CCCCC2)CCN(Cc2ccc(F)cc2)CC1,-6.92
21,O=C(CC1SC(=O)N(c2ccccc2)C1=O)Nc1cccc2ccccc12 (stereo not drawn),11.7
